A short description of test [1]: AP1 Signaling Pathway (AID 357).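 Further: ME-180 reporter cells stimulated with EGF at its EC50 level; on the % scale 0 is the no-effect control and ±100 the full control effect.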 Put shortly:
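Beta-lactamase reporter under AP-1 response element, ME-180 background. Stimulus: EC50 EGF. Compound exposure 5 h, 37 °C. Detection: CCF4, 2.5 h RT, 460/530 nm. Values: AC50 from titration.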

Test [2] has as its target Cytochrome P450 1A2 (Homo sapiens) (UniProt P05177). Briefly: p450-cyp1a2 (AID 410; calls by dose curve; further: potency means the concentration at half of the fitted maximal effect;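 on activity change, negative = inhibition: -100% = full effect of reference inhibitor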). Put shortly:
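Inhibition was calculated relative to 57 uM furafylline (full inhibition). The reaction used human CYP1A2 at 20nM with Luciferin-ME at its Km, 100uM, driven by an NADPH-regenerating system for 60 min at room temperature.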

Test [3] in a line: NFAT Signaling Pathway (AID 444).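 Further: carbachol stimulus at about its EC50 of 1 µM final; on the % scale 0 is the no-effect control and ±100 the full control effect.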 The note with it: Jurkat NFAT-bla M1, carbachol, beta-lactamase ratio, 5 h; at 17.2 µM (top of the series). Put shortly:
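Jurkat cells carrying an NFAT-driven β-lactamase reporter and co-transfected muscarinic M1 receptor were treated with compound plus carbachol (1 uM final, an EC50 level) for 5 h at 37 °C. CCF4 loading followed for 1 h at RT; 460/530 nm ratio gave %activity.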

A short description of test [4]: Stat Signaling Pathway (AID 446).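 Further: ME-180 cervical cancer cells given 40 pM IL-6 alongside compound; SIE-controlled beta-lactamase reporter measured as 460/530 nm FRET emission ratio; on the % scale 0 is the no-effect control and ±100 the full control effect.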 Put shortly: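 ME-180 SIE-bla cells; overnight plating; cpd + IL-6 40 pM, 5 h, 37 C; LiveBLAzer 2.5 h RT; 460/530 nm emission ratio. Normalized to 300 pM IL-6 and 125 nM JAK inhibitor controls.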
In test [5] the target is Glucocorticoid receptor (Homo sapiens) (UniProt P04150). Briefly: GR-GFP Redistribution (AID 450;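 active means compounds whose dose series gives a full or clear partial fitted curve of increased nuclear translocation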; further: potency means the concentration at half of the fitted maximal effect). Conditions: U2OS GR-GFP nuclear translocation, laser cytometry, 2 h.
In test [6] the target is Mitogen-activated protein kinase 10 (Mus musculus) (UniProt Q61831). Briefly: JNK3 AlphaScreen Assay (AID 530).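 Further: kinase came from lysate of stimulated human HepG2 cells; signal reports phosphorylation of biotinylated GST-cJun 1-79 at Ser73 with 10 µM ATP; on the % scale 0 is the no-effect control and ±100 the full control effect.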 Put shortly:
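JNK3 came from HepG2 lysates pre-activated with IL-1beta and TNF-alpha and phosphorylated biotinylated GST-cJun (1-79) at 10 uM ATP, pH 7.6, room temperature. Compounds were titrated. AlphaScreen signal used anti-phospho-cJun (Ser73) antibody.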

For test [7], the target named is 3',5'-cyclic-AMP phosphodiesterase 4B (Homo sapiens) (UniProt Q07343). Briefly: qHTS Assay for Inhibitors of PDE-IV (AID 607; active means well fitted activation curve with a large enough effect in the main read-out, with a control signal flat, not every such curve was filed as active; further: % of control where 0% means no effect). Put shortly: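 ACTOne HEK293 cells carry a modified cAMP-gated CNG channel and express endogenous PDE4; plated 1000 cells/well, compounds up to 22.9 uM final. Membrane-potential dye fluorescence (ex 535/em 590) was read; parental cells received 10 uM forskolin + 100 uM RO 20-1724.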

Test [8] is described as follows: qHTS Assay for Lipid Storage Modulators (AID 1519; calls by dose curve). The note with it: Drosophila S3 cells, BODIPY lipid droplet/cell ratio, laser cytometry, cells loaded with oleic acid; for activity change, negative = inhibition: at 25.7 µM (top of the series). Put shortly: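 Cells seeded at 5,000 per well were treated with compounds over a concentration series and loaded with oleic acid (400 uM, as added). Lipid droplet fluorescence (488 nm excitation, 500-530 nm channel) was read by laser-scanning cytometry and normalized to 20 uM Triacsin C.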

Test [9] concerns the target Ubiquitin carboxyl-terminal hydrolase 1 (Homo sapiens) (UniProt O94782). Briefly: Inhibitors of USP1/UAF1: Pilot qHTS (AID 504865; active means well fitted curve in the direction sought with a large enough effect; an effect the other way counts as inactive or inconclusive; further: nearly all actives have a fitted effect of over 35% in size; further: potency means the concentration at half of the fitted maximal effect). Put shortly:
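USP1/UAF1 complex (1nM) preincubated with compound 15 min at room temperature, then Ub-Rho substrate (150nM final) added. Fluorescence read kinetically at 480/540 nm, 6 reads every 60 seconds. Buffer: 50mM HEPES pH 7.8, 0.5mM EDTA, 0.1 mg/ml BSA, 1mM TCEP, 0.01% Tween-20.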

Test [10] has as its target Glucocorticoid receptor (Homo sapiens) (UniProt P04150). Briefly: GR-EFC Redistribution (AID 451; calls by dose curve; further: potency means the concentration at half of the fitted maximal effect). The note with it: CHO-K1 GR-EFC translocation, beta-gal luminescence, 2 h. Put shortly: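 CHO-K1 cells stably expressing nuclear-localized β-gal enzyme acceptor and GR fused C-terminally to the enzyme donor fragment; ligand-driven nuclear translocation restores β-gal by complementation. Compounds titrated up to 46 uM final, 2 h at 37 °C; luminescence read.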

Test [11] addresses Cytochrome P450 3A4 (Homo sapiens) (UniProt P08684). Briefly: qHTS Assay for Activators of Cytochrome P450 3A4 (AID 885; active means well fitted curve in the direction sought with a large enough effect; an effect the other way counts as inactive or inconclusive; further: nearly all actives have a fitted effect of over 65% in size). Put shortly:
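20nM CYP3A4 + 25uM Luciferin-PPXE (=KM), 200mM KPO4; cpd 10 min RT; NADPH regen, 60 min RT; stop w/ detection buffer, 20 min; luminescence. Normalized to 57 uM ketoconazole.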

[12] abbreviates: measured here: cell count channel max response.
Where [13] appears, read: measured here: lipid channel max response.

Molecules are shown by their SMILES. Values joined by “and” are separate entries in the source; they are usually repeats but may differ in a detail not shown here. Equal values may be shown once. Results filed as inconclusive are left out. Where a structure was tested more than once in an assay, its records may differ in their call. Active and inactive are the calls of the source. Unless noted, the call rests on the fitted dose curve; in most records, active means well fitted curve in either direction with a large enough effect (not every such curve was filed as active); inconclusive means small, poorly fitted or top-dose-only effect, or another doubt; inactive means flat fitted curve, though single readings scatter.

Cytochrome P450 1A2 (Homo sapiens), sequence (P05177 whole entry, looked up): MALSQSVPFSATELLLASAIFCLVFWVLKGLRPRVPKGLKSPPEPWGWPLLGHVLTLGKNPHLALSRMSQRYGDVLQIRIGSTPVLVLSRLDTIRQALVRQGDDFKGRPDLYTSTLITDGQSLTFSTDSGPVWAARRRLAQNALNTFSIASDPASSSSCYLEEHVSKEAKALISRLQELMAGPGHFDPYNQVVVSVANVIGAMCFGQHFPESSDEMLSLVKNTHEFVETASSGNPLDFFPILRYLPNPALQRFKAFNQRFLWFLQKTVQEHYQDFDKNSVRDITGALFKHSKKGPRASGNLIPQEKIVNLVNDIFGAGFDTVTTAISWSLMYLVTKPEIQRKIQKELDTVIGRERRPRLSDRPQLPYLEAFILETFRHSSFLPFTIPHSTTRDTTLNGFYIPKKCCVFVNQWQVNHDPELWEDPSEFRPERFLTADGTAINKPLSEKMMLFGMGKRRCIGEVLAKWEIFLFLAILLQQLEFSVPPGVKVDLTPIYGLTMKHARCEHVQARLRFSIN
Glucocorticoid receptor (Homo sapiens), sequence (P04150 whole entry, looked up, the tested form may be a part): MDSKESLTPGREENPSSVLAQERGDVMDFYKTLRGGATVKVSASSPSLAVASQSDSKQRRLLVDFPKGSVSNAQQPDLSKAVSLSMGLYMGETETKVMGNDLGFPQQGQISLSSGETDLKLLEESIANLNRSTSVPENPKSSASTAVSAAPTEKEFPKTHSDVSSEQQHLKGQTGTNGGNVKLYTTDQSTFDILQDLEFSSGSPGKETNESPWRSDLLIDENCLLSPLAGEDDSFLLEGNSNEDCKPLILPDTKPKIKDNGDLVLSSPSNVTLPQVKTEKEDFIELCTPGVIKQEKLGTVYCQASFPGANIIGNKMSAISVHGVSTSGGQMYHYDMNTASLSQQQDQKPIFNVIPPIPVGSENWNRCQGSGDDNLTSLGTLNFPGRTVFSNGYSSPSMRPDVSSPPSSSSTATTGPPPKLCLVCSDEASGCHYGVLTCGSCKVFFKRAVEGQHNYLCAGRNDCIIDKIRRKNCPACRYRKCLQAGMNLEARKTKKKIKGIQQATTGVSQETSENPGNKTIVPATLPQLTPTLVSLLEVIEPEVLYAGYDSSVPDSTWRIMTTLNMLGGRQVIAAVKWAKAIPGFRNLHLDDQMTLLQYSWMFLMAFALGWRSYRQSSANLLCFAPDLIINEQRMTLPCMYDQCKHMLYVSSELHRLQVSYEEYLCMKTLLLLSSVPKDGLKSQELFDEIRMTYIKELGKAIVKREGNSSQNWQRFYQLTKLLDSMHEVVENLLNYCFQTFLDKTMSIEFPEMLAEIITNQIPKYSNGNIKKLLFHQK
3',5'-cyclic-AMP phosphodiesterase 4B (Homo sapiens), sequence (Q07343 whole entry, looked up): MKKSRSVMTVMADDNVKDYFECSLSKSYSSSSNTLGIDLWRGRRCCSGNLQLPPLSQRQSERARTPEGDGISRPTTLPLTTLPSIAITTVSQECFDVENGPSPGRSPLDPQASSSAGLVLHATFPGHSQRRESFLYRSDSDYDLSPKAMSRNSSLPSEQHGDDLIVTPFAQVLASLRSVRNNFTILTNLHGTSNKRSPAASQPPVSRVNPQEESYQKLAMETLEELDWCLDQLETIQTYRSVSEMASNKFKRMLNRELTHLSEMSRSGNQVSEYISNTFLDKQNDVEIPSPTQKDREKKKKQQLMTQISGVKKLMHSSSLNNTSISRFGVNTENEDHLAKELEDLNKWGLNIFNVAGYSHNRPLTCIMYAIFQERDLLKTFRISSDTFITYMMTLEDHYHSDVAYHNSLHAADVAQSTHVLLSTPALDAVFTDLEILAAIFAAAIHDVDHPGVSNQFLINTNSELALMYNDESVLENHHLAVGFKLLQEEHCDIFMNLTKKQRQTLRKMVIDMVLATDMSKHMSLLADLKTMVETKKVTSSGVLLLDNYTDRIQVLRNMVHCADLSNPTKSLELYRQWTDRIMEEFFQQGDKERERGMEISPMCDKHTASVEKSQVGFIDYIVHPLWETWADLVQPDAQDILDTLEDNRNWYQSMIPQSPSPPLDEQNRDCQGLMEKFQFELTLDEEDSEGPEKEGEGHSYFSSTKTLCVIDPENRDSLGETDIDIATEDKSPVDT
Ubiquitin carboxyl-terminal hydrolase 1 (Homo sapiens), sequence (O94782 whole entry, looked up): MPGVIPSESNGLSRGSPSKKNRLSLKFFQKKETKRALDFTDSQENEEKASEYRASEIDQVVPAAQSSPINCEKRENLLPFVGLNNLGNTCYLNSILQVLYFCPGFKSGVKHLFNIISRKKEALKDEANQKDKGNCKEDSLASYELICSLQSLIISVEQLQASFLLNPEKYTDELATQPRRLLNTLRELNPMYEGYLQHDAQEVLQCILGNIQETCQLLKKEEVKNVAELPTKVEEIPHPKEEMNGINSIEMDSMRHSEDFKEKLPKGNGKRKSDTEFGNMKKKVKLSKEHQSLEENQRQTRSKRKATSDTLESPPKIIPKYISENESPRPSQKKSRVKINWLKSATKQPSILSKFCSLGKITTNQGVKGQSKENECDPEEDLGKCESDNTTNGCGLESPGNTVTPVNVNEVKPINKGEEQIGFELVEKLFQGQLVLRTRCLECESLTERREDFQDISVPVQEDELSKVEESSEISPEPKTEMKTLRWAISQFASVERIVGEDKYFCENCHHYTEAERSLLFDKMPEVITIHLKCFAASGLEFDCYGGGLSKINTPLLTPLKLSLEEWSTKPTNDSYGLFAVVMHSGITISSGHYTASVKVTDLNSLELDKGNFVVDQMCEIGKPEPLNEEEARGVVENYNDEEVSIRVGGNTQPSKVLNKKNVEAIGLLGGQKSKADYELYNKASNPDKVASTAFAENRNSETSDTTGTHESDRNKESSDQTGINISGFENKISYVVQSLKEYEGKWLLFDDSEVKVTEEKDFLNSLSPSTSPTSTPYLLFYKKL
Cytochrome P450 3A4 (Homo sapiens), sequence (P08684 whole entry, looked up): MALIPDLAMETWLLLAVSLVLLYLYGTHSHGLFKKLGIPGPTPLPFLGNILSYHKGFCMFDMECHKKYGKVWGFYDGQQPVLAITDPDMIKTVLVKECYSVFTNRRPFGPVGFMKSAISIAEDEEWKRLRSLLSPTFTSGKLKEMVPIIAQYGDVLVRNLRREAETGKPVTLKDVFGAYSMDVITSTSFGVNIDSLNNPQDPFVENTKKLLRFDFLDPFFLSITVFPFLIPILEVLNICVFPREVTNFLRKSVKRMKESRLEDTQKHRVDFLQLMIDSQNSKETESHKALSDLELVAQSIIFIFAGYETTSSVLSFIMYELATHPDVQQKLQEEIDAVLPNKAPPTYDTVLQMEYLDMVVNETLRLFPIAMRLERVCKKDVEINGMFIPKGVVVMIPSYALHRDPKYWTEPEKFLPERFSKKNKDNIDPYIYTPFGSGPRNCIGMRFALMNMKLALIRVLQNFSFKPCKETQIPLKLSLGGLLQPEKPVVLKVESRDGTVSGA

In the case of `CCN1C[C@]2(COC)CC[C@H](O)[C@@]34[C@@H]5C[C@H]6[C@@H](OC)[C@H]5[C@](O)(C[C@@H]6OC)[C@@](O)([C@@H](OC)[C@H]23)[C@@H]14`, the result in [1], in test [4] and in test [6] was inactive. In addition, the Potency entry in [2], in [7] and in [9] was “inactive” each time. In addition, the results for the activity change, negative = inhibition in test [3] and in [8] were 2.57% (inactive) and 0.923% (inactive), respectively. The Potency in test [5] is > 20.6 µM (inactive). For the same compound, the max response in [8] (setting [12]) was -10.9%; in [8] (setting [13]), -9.81%.
For the compound `CC[C@H](C)C(=O)O[C@@H]1[C@H](O)[C@@H]2[C@H](CN3C[C@@H](C)CC[C@@H]3[C@@]2(C)O)[C@@H]2C[C@@]34O[C@@]5(O)[C@@H](OC(=O)[C@](C)(O)CC)CC[C@@]3(C)[C@H]5[C@H](OC(C)=O)[C@@H](OC(C)=O)[C@H]4[C@]12O`, the call in test [1] and in test [4] was inactive. Further, the Potency result in test [2] and in test [7] was “inactive” throughout. The activity change, negative = inhibition in test [3] was -8.39% (inactive); in [8], -1.19% (inactive). The Potency in test [5] and in test [10] was > 20.6 µM (inactive) in each case. Also, the results for the max response in [8] (setting [12]) and in test [8] (setting [13]) were -2.6% and -3.1%, respectively.
On to `CN(C)[C@@H]1C(=O)C(C(N)=O)=C(O)[C@]2(O)C(=O)C3=C(O)c4c(O)cccc4[C@@](C)(O)[C@H]3[C@H](O)[C@@H]12`, for which the outcome in [1], in test [4] and in test [6] was inactive. Moreover, the Potency entry in test [2] and in test [7] was “inactive” throughout. Moreover, the activity change, negative = inhibition in test [3] was -3.39% (inactive); in [8], -0.12% (inactive). Moreover, the max response in test [8] (setting [12]) is -12.1%; in test [8] (setting [13]), -10.8%. Besides, in test [9], the Potency was 31.6 µM (active).
`COc1cc2c(cc1OC)[C@H](C)NCC2`: the compound was called inactive in [1], in test [4] and in test [6]. For the same compound, the Potency entry in test [2] was “inactive and 20 µM (active)”; in [5], > 20.6 µM (inactive) and > 46 µM (inactive); in test [10] it was > 20.6 µM (inactive) and > 46 µM (inactive). In addition, the activity change, negative = inhibition in [3] is 4.97% (inactive); in test [8], -2.81% (inactive). The Potency entry in [7] and in test [9] was “inactive” throughout. For the same compound, the figures for the max response in test [8] (setting [12]) and in test [8] (setting [13]) were -4.52% and -9.32%, respectively.
As for `C=C1C/C(=C\C)C(=O)O[C@@H]2CCN3CC=C(COC(=O)[C@@]1(C)O)[C@H]23`, the compound was classed as inactive in test [1], in [4] and in test [6]. The Potency entry in test [2], in test [7], in test [11] and in test [9] was “inactive” in each case. For the same compound, the activity change, negative = inhibition was -7.46% (inactive) in test [3] and 1.53% (inactive) in test [8]. In addition, the Potency in test [5] and in [10] was > 20.6 µM (inactive) each time. Also, the max response in [8] (setting [12]) amounted to 8.7%; in test [8] (setting [13]), 10.5%.
In the case of `C[C@@]12CC(=O)[C@H]3[C@@H](CCC4=CC(=O)CC[C@]43C)[C@H]1CCC2=O`, the call in test [1] and in test [4] was inactive. Further, the Potency result in [2] and in [7] was “inactive” throughout. Further, the values for the activity change, negative = inhibition in [3] and in test [8] were 2.56% (inactive) and -2.03% (inactive), respectively. The Potency in test [5] and in [10] was > 20.6 µM (inactive) each time. The max response was -10.7% in test [8] (setting [12]) and -12.2% in [8] (setting [13]).

For the origin of these results see PubChem BioAssay (NCATS).
